GLS inhibitor = inhibitors of human glutaminase (GLS). Potency, µM (top dose mostly 45.5 µM), inactives show top-dose activity change, negative = inhibition, usual class: inhibitors. actives 0.21% (n = 410,000). GLS enzymatic activity, qHTS titration. O94925. AID 624170; note: % is set by controls: 0 for no effect and ±100 for the full control effect
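hKGA in 45 mM KH2PO4 pH 8.2, 0.02% Tween-20 with pin-transferred compounds; 1 mM L-glutamine (stock) plus glutamate oxidase/HRP/Amplex Red coupling added. Fluorescence read initially and after 30 min at RT.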
G9a block = inhibitors of human histone lysine methyltransferase G9a. Q96KQ7. G9a H3K9 monomethylation, AlphaScreen, 2 h. Potency, µM (series often up to 102 µM), without a hit: at the top dose activity, negative = inhibition, most hits filed as inhibitors. actives 8.8% (n = 350,000). AID 504332; note: % is set by controls: 0 for no effect and ±100 for the full control effect; nearly all actives have a fitted effect of over 75% in size
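AlphaScreen read-out: biotin-H3K9 peptide (500 nM) methylation by 20 nM enzyme with 20 uM SAM, 2 h at room temperature after 15 min compound preincubation; anti-monomethyl H3K9 antibody plus donor/acceptor beads, 10 min dark.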
HP1b chromo inh = HP1-beta chromodomain-methylated histone interaction inhibition; AlphaScreen HP1-beta / biotin-H3K9me3 peptide binding; AID 540317; actives 0.56% (n = 390,000); P83916; Potency, µM (top dose mostly 114 µM), inactives show at the highest dose activity change, negative = inhibition, hits mostly inhibitors; note: nearly all actives have a fitted effect of over 70% in size
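Compound inhibition of the preformed complex between 50 nM HP1-beta and 50 nM biotinylated H3K9me3 peptide was read by AlphaScreen. Buffer was PBS pH 7.4 with 0.01% Tween-20. Incubations ran 30 min at room temperature, with 10 ug/mL donor/acceptor beads.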
BAZ2B inh = blocks human BAZ2B; actives 4.4% (n = 360,000); AID 504333; AlphaScreen BAZ2B-H3K14Ac peptide displacement; Potency, µM (series often up to 114 µM), for the others: at the highest dose activity change, negative = inhibition, actives largely listed as inhibitors; note: % is set by controls: 0 for no effect and ±100 for the full control effect; nearly all actives have a fitted effect of over 60% in size
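In this displacement format the biotinylated H3(5-23) peptide acetylated at Lys14 serves as ligand at 50 nM, with BAZ2B at 50 nM in PBS pH 7.4 containing 0.01% Tween-20. Donor and acceptor beads are 10 ug/mL final.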
JMJD2A Tudor = blocks the human JMJD2A Tudor domain; Potency, µM (series often up to 114 µM), without a hit: at the top dose activity change, negative = inhibition, most hits filed as inhibitors; actives 4.4% (n = 390,000); O75164; AlphaScreen JMJD2A-Tudor / H3K4me3 peptide binding; note: % is set by controls: 0 for no effect and ±100 for the full control effect; nearly all actives have a fitted effect of over 50% in size
Numbers without * were called inactive; [ ] = remark or other dose. In the library only some 10% were active in any assay of this set; here they are far more common. Calls come from the whole dose curve; as a rule, active = well fitted curve in the direction sought with a large enough effect; inconclusive = small, poorly fitted or top-dose-only effect, or another doubt; inactive = no such curve, though single readings can be large; an effect the other way counts as inactive or inconclusive. Potency is the fitted concentration of half-maximal effect.

CC1CCN(Cc2c(C(=O)O)nnn2-c2nonc2N)CC1 was read as GLS inhibitor 2%, G9a block 50µM*, HP1b chromo inh 30%, BAZ2B inh inconclusive and JMJD2A Tudor -16%.
`COc1cccc(Cn2c(=O)n(-c3cccc(Cl)c3C)c(=O)c3c4c(sc32)CN(C(C)=O)CC4)c1` gave GLS inhibitor 2%, G9a block -5%[59 µM], HP1b chromo inh -5%, BAZ2B inh -33% and JMJD2A Tudor inconclusive.
For CCOC(=O)c1c(NC(=O)/C=C/c2ccccc2)sc2c1CCCC2 the results were GLS inhibitor 10%, G9a block 5%[59 µM], HP1b chromo inh 49%, BAZ2B inh 2% and JMJD2A Tudor 11%.
Screening CCOC(=O)C1CCCN(C(=O)Cc2ccc(Cl)cc2)C1 (centres undefined) returned GLS inhibitor 1%, G9a block 2%[59 µM], HP1b chromo inh 27%, BAZ2B inh 2% and JMJD2A Tudor 15%.
`COc1ccc(OC)c(NC2=C(c3ccccc3)C(=O)c3ccccc32)c1` gave GLS inhibitor -1%, G9a block 11µM*, HP1b chromo inh 13µM*, BAZ2B inh 5.6µM* and JMJD2A Tudor 13µM*.
For O=C(CCN1CCOCC1)NNC(=S)NC(=O)c1ccc(Br)cc1 the results were GLS inhibitor -3%, G9a block 7.9µM*, HP1b chromo inh 6%, BAZ2B inh -37% and JMJD2A Tudor inconclusive.
`O=C(Nc1ccc2nc(-c3ccc4nc[nH]c4c3)[nH]c2c1)c1cccs1` gave GLS inhibitor -1%, G9a block 22µM*, HP1b chromo inh inconclusive, BAZ2B inh -28% and JMJD2A Tudor -35%[57.1 µM].
COc1cccc(C(c2sc3nc(-c4ccco4)nn3c2O)N2CCN(C)CC2)c1 (centres undefined) was read as GLS inhibitor 13%, G9a block -32%[59 µM], HP1b chromo inh 39%, BAZ2B inh -12% and JMJD2A Tudor -4%.
O=C(NC1CCCCC1)C(c1ccncc1)N(C(=O)c1csnn1)c1ccccc1 (centres undefined) was read as GLS inhibitor 9%, G9a block -3%, HP1b chromo inh -17%, BAZ2B inh 3% and JMJD2A Tudor -6%.
C=C(C)Cn1c(N2CCN(c3ccc(OC)cc3)CC2)nc2c1c(=O)n(C)c(=O)n2C was read as GLS inhibitor -3%, G9a block 17%[59 µM], HP1b chromo inh -9%, BAZ2B inh inconclusive and JMJD2A Tudor inconclusive.
For COc1cc(/C=N/NC(=O)CCOc2ccccc2C)cc(Br)c1O the results were GLS inhibitor 1%, G9a block 50µM*, HP1b chromo inh -1%, BAZ2B inh -16% and JMJD2A Tudor 0%[11.4 µM].
Screening Cc1ccc(N2CCN(C(=O)NCc3noc4ccccc34)CC2C)cc1 (centres undefined) returned GLS inhibitor 38%, G9a block -31%[59 µM], HP1b chromo inh 55%, BAZ2B inh -30% and JMJD2A Tudor -5%.
Screening CCC(=O)N(CCc1ccc(S(N)(=O)=O)cc1)C1CC(=O)N(c2ccc(OC)cc2)C1=O (centres undefined) returned GLS inhibitor -2%, G9a block 56µM*, HP1b chromo inh 23%, BAZ2B inh -5% and JMJD2A Tudor -7%.
Screening Cc1ccc(-n2c(C)cc(/C=N/NC(=O)c3ccncc3)c2C)cc1C returned GLS inhibitor 2%, G9a block 50µM*, HP1b chromo inh -16%, BAZ2B inh 50µM* and JMJD2A Tudor inconclusive.
COc1ccc(C)cc1-n1nnc(C(=O)Nc2cccc(SC)c2)c1C was read as GLS inhibitor 6%, G9a block -32%[59 µM], HP1b chromo inh 19%, BAZ2B inh -8% and JMJD2A Tudor -8%.
CC(=O)Nc1ccc(NC(=O)C2(c3cccs3)CCOCC2)cc1 was read as GLS inhibitor 4%, G9a block 7%[59 µM], HP1b chromo inh 51%, BAZ2B inh -1% and JMJD2A Tudor 45µM*.
For Cc1nc2ccccn2c1-c1ccnc(=S)[nH]1 the results were GLS inhibitor inconclusive, G9a block 10µM*, HP1b chromo inh 40%, BAZ2B inh -30% and JMJD2A Tudor -24%.
Screening COc1cccc2c1C(=O)c1ccc3ccccc3c1C2=O returned GLS inhibitor -6%, G9a block 40µM*, HP1b chromo inh 17%, BAZ2B inh inconclusive and JMJD2A Tudor inconclusive.
`CC1=C(C(=O)O)N2C(=O)C(NC(=O)c3ccc(F)cc3)C2SC1` (centres undefined) gave GLS inhibitor -3%, G9a block 0.89µM*, HP1b chromo inh 22%, BAZ2B inh -33% and JMJD2A Tudor inconclusive.

Screens: PubChem, National Center for Advancing Translational Sciences (NCATS)
